# Screens deposited in PubChem by several laboratories.
# In the library only some 27% were active in any assay of this set; here they are far more common.
# CYP2C9 activ: activators of human CYP2C9. activation factor at 5 µM. P11712. recombinant CYP2C9, luciferin-H conversion, luminescence; stronger effect = higher value; factor 1 = untreated enzyme, 0 = blocked. AID 1024. 1.4% of 96,000 active;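 active = activation factor of 2 or more for CYP2C9 at a 5 µM dose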;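 note: 0 = sulfaphenazole-blocked wells and 1 = vehicle-only wells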
# CYP2C19 activ: increases human CYP2C19 enzyme activity. 96,000 tested, under 10 active. P33261. recombinant CYP2C19, luciferin-H EGE luminescence; stronger effect = higher value; 0 = fully inhibited enzyme, 1 = untreated enzyme. activation factor at 5 µM;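 active = activation factor of at least 2 at 5 µM in the primary screen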;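 note: 0 = wells with 2.5 mM tranylcypromine and 1 = vehicle-only wells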
# Cav32 inh: human Cav3.2 channel inhibition, primary screen | O95180 | Cav3.2-expressing cells, Fluo-4 calcium fluorescence FDSS; stronger effect = lower value | B-score at 10 µM | 4% of 100,000 active | AID 449739;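 active = single-dose well whose peak fluorescence ratio is a statistical outlier from its plate by either plate-standardised score or position-corrected B-score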
# CYP2C19 inhib: inhibitors of human CYP2C19 | CYP2C19 Supersomes, luciferin-H EGE luminescence, 30 min | 21% of 96,000 active | inhibition, % at 5 µM;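 active = CYP2C19 inhibition above a set limit at 5 µM in the primary screen, cut at about 50% in these data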;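 note: plate controls were negative control wells for no effect and 2.5 mM tranylcypromine positive control for full effect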
# CYP2C9 inh: blocks human cytochrome P450 2C9. 20% of 96,000 active. AID 777. CYP2C9 Supersomes, luciferin-H conversion, luminescence. inhibition, % at 5 µM. P11712;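 active = blocking of liver enzyme CYP2C9 beyond about 50% at 5 µM, limit read from the data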
# * hit, by the source's call; / = not tested or not shown; ! = a repeat was not active.
SMILES,CYP2C9 activ,CYP2C19 activ,Cav32 inh,CYP2C19 inhib,CYP2C9 inh
N#Cc1ccc(C23CC4(C2)[C@H](CN(Cc2ccc(C(F)(F)F)cc2)[C@@H]4c2ccccc2)C3c2ccc(Cl)nc2)cc1 (some centres undefined),/,/,0.032,/,/
Cc1[nH]nc2ncc(C(=O)c3cc(F)ccc3O)cc12,1.1,0.4,0.035,58*,-10
CCC1Sc2ccccc2N(CC(=O)NCCC(C)C)C1=O (centres undefined),0.8,0.7,/,30,17
COc1ccccc1Nc1nnc(SCC(=O)N2CCCC2=O)s1,2.7*,0.4,0.19,57*,-167
COc1cc(C(=O)NCCOc2cccc(C)c2)c(Br)c(OC)c1OC,1.2,0.5,-0.0078,52*,-19
O=C(N/N=C\c1ccc(-c2ccccc2[N+](=O)[O-])o1)C1COc2cc3ccccc3cc2O1 (centres undefined),0.5,0.6,-0.73,41,53*
c1ccc2[nH]c(-c3ccnc4ccccc34)nc2c1,0.5,0.7,0.36,29,54*!
CCNc1nc(OC)nc(SCC(N)=O)n1,1.2,1.1,/,-10,-24
COc1cc(NC(=O)CN(c2ccc(C)cc2)S(=O)(=O)c2c(C)nn(C)c2C)cc(OC)c1,0.5,0.3,0.39,66*,54*
Cc1ccc(COCC(CC(C)C)N2CCN(C(=O)c3cccc(C(F)(F)F)c3)CCC2=O)cc1 (centres undefined),/,/,-1.3,/,/
CC(=O)C1=C(C)Nc2ncnn2C1c1ccccc1Cl (centres undefined),0.9,1,-1.9,4,13
Cc1sc2ncnc(SCC(=O)NC(=O)NCc3ccco3)c2c1C,1,1.1,-0.43,-10,-2
CC(C)Sc1nnc(Nc2ccccc2)s1,0.4,0.3,-2.4,69*,59*
COCCNC(=O)c1ccc(CS(=O)(=O)c2ccccc2)o1,1,1.1,0.59,-7,4
CCOc1ccc2c(c1)C(c1ccccc1)=NNC(c1ccccc1)=N2,/,/,0.51,/,/
Cc1ccc(-n2ncc(N(C)C)c(Cl)c2=O)cc1,1.1,0.9,/,15,-5
N#CCCNCC1(c2ccccc2)CCCC1,1,0.8,0.88,16,0
CN(C)CCNC(=O)c1c(CSc2ccccc2)noc1C(=O)NCc1ccccc1,/,/,0.063,/,/
CN1C(=O)/C(=C/c2cc(N=Nc3ccccc3)ccc2O)SC1=S,0.7,0.9,0.36,14,29
CCc1ccc(CNCCNCC(C)O)cc1 (centres undefined),1,1,0.26,0,2
Cc1ccccc1C(O)c1ccccn1 (centres undefined),0.9,0.8,0.44,17,6
CCOc1ccc(Br)cc1S(=O)(=O)N1CC(C)OC(C)C1 (centres undefined),1,0.1,-0.48,88*,-3
CCOC(=O)CSc1nc2ccc(N3CCOCC3)cc2c(=O)n1Cc1ccccc1,0.2,0.2,-1.6,76*,83*
CCN(CC)S(=O)(=O)c1ccc(S(=O)(=O)Nc2ccc(C(=O)N3CCCC3)cc2)cc1,0,0.5,2,51*,99*
Cc1cccc(OCC2=NS(=O)(=O)c3ccccc3N2)c1,0.5,0.7,0.45,30,51*
SMILES,CYP2C9 activ,CYP2C19 activ,Cav32 inh,CYP2C19 inhib,CYP2C9 inh
CC1(C)c2[nH]c3ccccc3c2C[C@@H]2C(=O)N(c3ccc(F)cc3F)C(=O)N21,/,/,0.054,/,/
CCOC(=O)N1CCN(C(=O)CSc2nnc(-c3ccccc3OC)o2)CC1,2.2*,0.7,2.8,26,-124
COc1cccc(NS(=O)(=O)c2ccc3[nH]cc(C(=O)NC4CC4)c(=O)c3c2)c1,0.5,0.9,2.4,13,52*
O=C(COc1ccccc1)Nc1nnc(-c2ccc(Cl)s2)o1,0.5,0.9,-4.8*,13,49
COc1cc2c(cc1OC)CN(CC(=O)Nc1ccc(C)cc1)CC2,0.4,0.4,0.69,65*,60*
CCC1CCCCN1CCCNC(=O)COc1cc(=O)n(C)c2ccccc12 (centres undefined),1,1,0.34,-4,3
N#Cc1c(N)oc(-c2ccco2)c1-c1ccco1,0.4,0.8,-0.23,22,64*
CCN(CC)S(=O)(=O)c1ccc(C(=O)NCCCN=C2NS(=O)(=O)c3ccccc32)cc1,/,/,-0.67,/,/
O=C(NCC1CCCO1)c1cccc(-n2cnnn2)c1 (centres undefined),1.2,1.1,-0.059,-15,-20
CC(=O)Nc1nc2ccccc2n1Cc1ccccc1C,0.9,0.2,0.15,82*,13
CCCS/C(N)=N/N=C/c1ccccc1O,0.4,0.2,-0.07,79*,59*
CC1=C(C(N)=O)C(c2ccc(Cl)cc2Cl)n2ncnc2N1 (centres undefined),1.1,0.5,-0.054,51*,-5
Cc1cc(C)n2nc(C(=O)Nc3ccc4c(c3)OCO4)nc2n1,1,0.9,0.1,7,4
N#CC1=C(SCC(=O)Nc2ccccc2)NC(=O)CC1c1ccc(O)cc1 (centres undefined),0.7,0.3,-0.52,71*,34
Cc1cc(C(=O)N2CCN(C(c3ccccc3)c3ccccc3)CC2)no1,0.7,0.6,-0.95,42,35
CCc1nc(SCC(=O)O)c(C#N)cc1C,1.1,1.1,/,-12,-12
CC1(C)CC(=O)C2(CC3=C(CC(C)(C)CC3=O)O2)C(=O)C1,1,1,-0.67,-3,-5
CC(=O)C1=C(C)NC(SCC(=O)c2ccc(Cl)c(Cl)c2)=C(C#N)C1c1ccco1 (centres undefined),0.1,0.2,-2.9,77*,93*
O=C(Nc1ccccc1)c1ccc(S(=O)(=O)N(CCO)CCO)cc1,1,1.1,0.47,-8,0
CC(C)OC(=O)[C@H]1[C@H](c2ccc(Cl)cc2)[C@@](C#N)(C(N)=O)[C@@H]2C=CC(C(N)=O)=CN21,1,0.8,-0.54,25,-3
COC(=O)c1ccc(COC(=O)c2ccc(S(=O)(=O)N3CCC(C)CC3)cc2)o1,0.3,0.7,-0.54,27,69*
COc1cccc(C2C=C(c3ccc(OC)cc3OC)Nc3nnnn32)c1 (centres undefined),0.2,0.4,-2.9,58*,77*
O=C(Cn1c(-c2cscn2)nc2ccccc21)Nc1ccc2ccccc2c1,0.4,0.6,-4.8*,39,63*
Nc1c(C(=O)NCc2ccccc2)nnn1Cc1ccc(F)cc1,0.9,1.2,-0.44,-24,8
N#CC1=C(N)NC(SCC(=O)c2ccc(Cl)cc2)=C(C#N)C12CCCC2,0,0,-1.9,100*,97*
O=c1c2cnn(-c3ccc(F)cc3)c2ncn1Cc1ccccn1,0.7,0.4,0.73,56*,33
O=C(c1ccccc1)N1CCN(C(=O)c2ccccc2)CC1,/,/,0.64,/,/
